Values joined by “and” are separate entries in the source; they are usually repeats but may differ in a detail not shown here. Equal values may be shown once. Results filed as inconclusive are left out. Where a call stands in place of a potency, no number is given. Active and inactive are the calls of the source. Unless noted, calls follow the shape of the full dose curve.
Columns and labels:
[1] = Nuclear factor erythroid 2-related factor 2/antioxidant responsive element (Nrf2/ARE) small molecule agonists: qHTS cell viability counter screen in human keratinocytes (AID 1919968; active = well fitted curve in the direction sought with a large enough effect in the repeat runs; an effect the other way counts as inactive or inconclusive; also: nearly all actives have a fitted effect of over 55% in size)
Procedure, shortened: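 In human HaCaT keratinocytes stably expressing an ARE-driven luciferase, compound exposure lasted 23 h at 37 C under 5% CO2. Viable cells are quantified with a protease-based fluorogenic reagent (CellTiter-Fluor) read 1 h after addition.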

[2] = Nuclear factor erythroid 2-related factor 2/antioxidant responsive element (Nrf2/ARE) small molecule agonists: luciferase reporter gene qHTS assay in human keratinocytes (AID 1919969); also: nearly all actives have a fitted effect of over 35% in size; also: potency is read from the fitted curve at half-maximal effect
[3] = target: Gonadotropin-releasing hormone receptor (Homo sapiens) (UniProt P30968); assay: Human gonadotropin-releasing hormone receptor (GnRHR) small molecule agonists, calcium flux assay in GnRHR-HEK293 cells (AID 1920063); also: nearly all actives have a fitted effect of over 35% in size
Chain of Gonadotropin-releasing hormone receptor (Homo sapiens) (P30968 whole entry, looked up): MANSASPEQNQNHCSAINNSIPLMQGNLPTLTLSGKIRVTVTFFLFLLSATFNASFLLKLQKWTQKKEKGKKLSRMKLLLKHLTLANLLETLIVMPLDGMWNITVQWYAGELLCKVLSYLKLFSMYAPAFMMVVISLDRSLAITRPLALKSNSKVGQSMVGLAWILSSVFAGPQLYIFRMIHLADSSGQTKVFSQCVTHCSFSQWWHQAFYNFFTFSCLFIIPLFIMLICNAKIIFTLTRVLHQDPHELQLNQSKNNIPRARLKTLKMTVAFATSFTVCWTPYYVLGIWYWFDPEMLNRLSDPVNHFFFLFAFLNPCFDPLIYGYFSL
Procedure, shortened: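 Intracellular calcium rise is the read-out: engineered human GnRHR HEK293 cells, dye-loaded, are exposed to DMSO-dissolved compounds and fluorescence at Ex/Em 480/540 is tracked for 3 min.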

[4] = target: KiSS-1 receptor (Homo sapiens) (UniProt Q969F8); assay: Human kisspeptin (KISS1R) small molecule agonists, calcium flux assay in KISS1R-HEK293 cells (AID 1920064; active = well fitted curve in the direction sought with a large enough effect in the repeat runs; an effect the other way counts as inactive or inconclusive)
Chain of KiSS-1 receptor (Homo sapiens) (Q969F8 whole entry, looked up): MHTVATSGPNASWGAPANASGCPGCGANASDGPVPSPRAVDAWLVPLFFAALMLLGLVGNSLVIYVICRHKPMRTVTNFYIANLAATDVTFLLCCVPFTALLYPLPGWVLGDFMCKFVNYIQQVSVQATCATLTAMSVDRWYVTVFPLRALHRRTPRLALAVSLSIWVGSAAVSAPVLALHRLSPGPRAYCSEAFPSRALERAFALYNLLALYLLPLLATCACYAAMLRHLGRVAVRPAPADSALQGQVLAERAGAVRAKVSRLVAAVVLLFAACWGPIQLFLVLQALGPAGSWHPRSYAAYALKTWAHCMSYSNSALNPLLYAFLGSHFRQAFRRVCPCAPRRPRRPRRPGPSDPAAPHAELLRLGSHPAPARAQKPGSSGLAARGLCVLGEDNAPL
Procedure, shortened: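 Concentration-response testing used 15 concentrations in triplicate on human KISS1R-expressing HEK293 cells. Calcium-dependent fluorescence (Ex/Em 480/540) was followed kinetically for 3 min after compound transfer.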

[5] = G protein-coupled receptor (GPCR) small molecule agonists, calcium flux assay: HEK293 wild type cell line counter screen (AID 1920065)
Procedure, shortened: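 Fluorescence intensity signals activation. After overnight (18 h) culture and a 1 h calcium dye load at 37 C, compounds are added by pin tool and the plate read at 480/540 nm for 3 min in 1 s steps.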

[6] = p53 small molecule agonists, cell-based qHTS assay with human liver microsomes (AID 1963577)
Procedure, shortened: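 Compounds act here after metabolic activation: human liver microsomes and NADPH, both at 0.5 mg/mL final, were co-added to p53RE-bla cells. Incubation ran 16 h at 37 C, followed by LiveBLAzer detection.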

[7] = p53 small molecule agonists, cell-based qHTS assay with rat liver microsomes (AID 1963578)
Procedure, shortened: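 Read-out is beta-lactamase reporter fluorescence (LiveBLAzer, 2 h, room temperature, dark) in p53RE-bla cells treated 16 h at 37 C with compound, rat liver microsomes and NADPH, both 0.5 mg/mL final.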

[8] = p53 small molecule agonists, cell-based qHTS assay with human liver microsomes: qHTS cell viability counter screen (AID 1963579); also: nearly all actives have a fitted effect of over 45% in size
Procedure, shortened: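 Cells carrying the p53 response-element beta-lactamase reporter are treated for 16 h at 37 C with test compounds in the presence of human liver microsomes and NADPH (both 0.5 mg/mL final); ATP-based CellTiter-Glo luminescence then reports viability.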

[9] = p53 small molecule agonists, cell-based qHTS assay with rat liver microsomes: qHTS cell viability counter screen (AID 1963580); also: nearly all actives have a fitted effect of over 45% in size
Procedure, shortened: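 Luminescent ATP readout (CellTiter-Glo, 30 min at room temperature) reports viability of p53RE-bla HCT-116 cells after 16 h at 37 C with test compounds under metabolic activation by rat liver microsomes and NADPH at 0.5 mg/mL final each.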

[10] = p53 small molecule agonists, cell-based qHTS assay: qHTS cell viability counter screen (AID 1963581); also: nearly all actives have a fitted effect of over 45% in size
Procedure, shortened: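 Luminescence from CellTiter-Glo, reflecting ATP content, serves as the cytotoxicity measure; it is taken after the 2 h reporter substrate step in HCT-116 p53RE-bla cells dosed for 16 h at 37 C.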

[11] = p53 small molecule agonists, cell-based qHTS assay (AID 1963582; active = well fitted activation curve with a large enough effect in the signal ratio in the repeat runs, not every such curve was filed as active; the % refers to the signal ratio)
Procedure, shortened: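 After plating, p53RE-bla cells sat 5 h in the incubator; compounds or DMSO vehicle were pinned in; a 16 h incubation at 37 C followed; FRET substrate was added and, 2 h later at RT, fluorescence was measured.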

[12] = target: 5-hydroxytryptamine receptor 2A (Homo sapiens) (UniProt P28223); assay: 5-hydroxytryptamine receptor 2A (HTR2A) small molecule antagonists, cell-based qHTS assay (AID 1963586); also: nearly all actives have a fitted effect of over 45% in size
Chain of 5-hydroxytryptamine receptor 2A (Homo sapiens) (P28223 whole entry, looked up): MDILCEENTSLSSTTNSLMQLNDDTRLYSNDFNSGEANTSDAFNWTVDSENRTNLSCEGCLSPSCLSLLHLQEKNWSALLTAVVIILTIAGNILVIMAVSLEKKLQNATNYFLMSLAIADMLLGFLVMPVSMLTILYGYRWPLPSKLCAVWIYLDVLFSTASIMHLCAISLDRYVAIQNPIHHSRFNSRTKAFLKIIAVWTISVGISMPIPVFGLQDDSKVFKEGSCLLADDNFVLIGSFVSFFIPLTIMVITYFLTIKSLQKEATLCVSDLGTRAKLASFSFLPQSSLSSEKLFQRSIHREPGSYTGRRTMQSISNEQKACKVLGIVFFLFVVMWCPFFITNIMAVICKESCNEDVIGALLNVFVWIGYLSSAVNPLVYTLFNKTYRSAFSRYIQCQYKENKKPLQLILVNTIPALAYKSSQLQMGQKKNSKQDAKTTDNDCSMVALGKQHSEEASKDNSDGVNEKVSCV
Procedure, shortened: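 CHO cells stably expressing human HTR2A were plated for 18 h at 37 C, then loaded with calcium dye for 1 h. Compounds were preincubated 5 min at room temperature before DOI (4 nM solution) was added. Kinetic fluorescence was read for 3 min.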

[13] = target: 5-hydroxytryptamine receptor 2A (Homo sapiens) (UniProt P28223); assay: 5-hydroxytryptamine receptor 2A (HTR2A) small molecule agonists, cell-based qHTS assay (AID 1963587); also: nearly all actives have a fitted effect of over 30% in size
Procedure, shortened: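 HTR2A-CHO cells, plated 18 h at 37 C/5% CO2, dye-loaded 1 h at 37 C; compounds in DMSO added by pin tool (agonist mode). Intracellular calcium flux read as kinetic fluorescence on FDSS over 2 min at 1 s intervals.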

[14] = target: Muscarinic acetylcholine receptor M1 (Homo sapiens) (UniProt P11229); assay: Cholinergic receptor muscarinic 1 (CHRM1) small molecule antagonists, cell-based qHTS assay (AID 1963588); also: nearly all actives have a fitted effect of over 40% in size; also: potency is read from the fitted curve at half-maximal effect
Chain of Muscarinic acetylcholine receptor M1 (Homo sapiens) (P11229 whole entry, looked up): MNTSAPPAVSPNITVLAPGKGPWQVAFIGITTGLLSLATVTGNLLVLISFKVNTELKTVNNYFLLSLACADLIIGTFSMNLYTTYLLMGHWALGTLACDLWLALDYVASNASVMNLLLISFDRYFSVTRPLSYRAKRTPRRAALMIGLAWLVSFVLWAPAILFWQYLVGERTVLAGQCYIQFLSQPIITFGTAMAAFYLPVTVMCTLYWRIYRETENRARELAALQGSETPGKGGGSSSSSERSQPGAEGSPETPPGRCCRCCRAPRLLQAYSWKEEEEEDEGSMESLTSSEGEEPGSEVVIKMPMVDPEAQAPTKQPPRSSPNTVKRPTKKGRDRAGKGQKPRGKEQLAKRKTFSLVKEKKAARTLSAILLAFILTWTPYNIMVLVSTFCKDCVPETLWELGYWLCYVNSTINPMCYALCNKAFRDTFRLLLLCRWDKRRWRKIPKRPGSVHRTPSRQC
Procedure, shortened: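 Compounds were tested at 15 concentrations in three independent runs. Dye-loaded CHRM1-CHO cells were exposed 5 min at room temperature before stimulation by acetylcholine added at 50nM. Intracellular calcium was read kinetically on FDSS for 3 min.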

[15] = target: Muscarinic acetylcholine receptor M1 (Homo sapiens) (UniProt P11229); assay: Cholinergic receptor muscarinic 1 (CHRM1) small molecule agonists, cell-based qHTS assay (AID 1963589); also: nearly all actives have a fitted effect of over 35% in size
Procedure, shortened: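 Fluorescent calcium dye reports M1 activation in stably transfected CHO cells. Compounds, 15 concentrations, added after 1 h dye loading at 37 C; kinetic reading at 1 sec intervals.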

[16] = cAMP Responsive Elements (CRE) small molecule agonists, cell-based qHTS assay (AID 1963590)
Procedure, shortened: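 Compound exposure lasted 3 h at 37 C/5% CO2 in CRE-bla HEK 293T cells grown in assay medium with 10% dialyzed FBS and 25 mM HEPES. Reporter signal came from LiveBLAzer B/G FRET substrate, 2 h, room temperature.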

[17] = cAMP Responsive Elements (CRE) small molecule antagonists, cell-based qHTS assay (AID 1963591; active = well fitted inhibition curve with a large enough effect in the signal ratio in the repeat runs, not every such curve was filed as active; the % refers to the signal ratio)
Procedure, shortened: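 Stimulation used NKH477 at a final 0.25 uM for 3 h in compound-treated CRE-bla HEK293T cells, seeded 18 h beforehand. Reporter activity was measured with LiveBLAzer B/G FRET substrate after 2 h at room temperature.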

[18] = target: Beta-2 adrenergic receptor (Homo sapiens) (UniProt P07550); assay: Adrenergic beta2 receptor (ADRB2) small molecule antagonists, cell-based qHTS assay (AID 1963592); also: series mostly up to about 92 µM; nearly all actives have a fitted effect of over 50% in size
Chain of Beta-2 adrenergic receptor (Homo sapiens) (P07550 whole entry, looked up): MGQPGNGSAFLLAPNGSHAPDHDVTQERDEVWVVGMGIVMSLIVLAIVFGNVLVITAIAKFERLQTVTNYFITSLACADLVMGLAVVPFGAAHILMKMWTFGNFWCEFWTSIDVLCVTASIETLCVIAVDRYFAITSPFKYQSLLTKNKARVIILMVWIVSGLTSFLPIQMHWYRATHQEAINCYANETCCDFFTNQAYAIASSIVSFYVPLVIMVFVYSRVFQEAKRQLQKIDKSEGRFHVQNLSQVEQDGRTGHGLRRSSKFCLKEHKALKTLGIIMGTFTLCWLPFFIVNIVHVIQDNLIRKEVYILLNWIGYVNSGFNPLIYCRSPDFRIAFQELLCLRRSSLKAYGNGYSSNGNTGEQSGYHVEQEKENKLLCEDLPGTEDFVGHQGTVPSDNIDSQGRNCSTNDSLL
Procedure, shortened: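 Assay format: CHO-ADRB2 cells, 18-20hr seeding at 37C/5% CO2, then compound plus 1nM isoproterenol agonist mix for 0.5hr RT. Homogeneous time-resolved fluorescence cAMP detection after 1hr, expressed as 665/615 nm ratio.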

[19] = target: D(2) dopamine receptor (Homo sapiens) (UniProt P14416); assay: Dopamine D2 receptor (DRD2) small molecule agonists, cell-based qHTS assay (AID 1963594); also: nearly all actives have a fitted effect of over 35% in size
Chain of D(2) dopamine receptor (Homo sapiens) (P14416 whole entry, looked up): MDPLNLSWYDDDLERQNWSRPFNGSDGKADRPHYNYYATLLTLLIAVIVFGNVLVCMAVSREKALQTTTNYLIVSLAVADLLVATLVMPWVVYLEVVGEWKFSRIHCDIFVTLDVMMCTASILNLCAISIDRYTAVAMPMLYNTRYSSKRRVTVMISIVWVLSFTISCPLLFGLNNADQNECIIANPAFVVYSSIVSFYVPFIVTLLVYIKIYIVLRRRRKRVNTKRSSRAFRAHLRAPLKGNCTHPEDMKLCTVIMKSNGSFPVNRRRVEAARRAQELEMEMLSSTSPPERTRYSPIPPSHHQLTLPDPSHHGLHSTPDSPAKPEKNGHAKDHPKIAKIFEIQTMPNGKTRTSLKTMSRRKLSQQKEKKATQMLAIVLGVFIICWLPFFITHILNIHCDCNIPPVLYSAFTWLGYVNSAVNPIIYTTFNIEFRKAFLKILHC
Procedure, shortened: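 HEK293 cells stably expressing DRD2 were cultured 24 h at 37 C, then given Ro20-1724 (0.1 mM final) and compounds for 10 min at room temperature. NKH477 (200nM) was then added for 30 min. cAMP was read by HTRF.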

[20] = target: D(2) dopamine receptor (Homo sapiens) (UniProt P14416); assay: Dopamine D2 receptor (DRD2) small molecule antagonists, cell-based qHTS assay (AID 1963595; active = well fitted inhibition curve with a large enough effect in the signal ratio in the repeat runs, with a control signal flat; the % refers to the signal ratio)
Procedure, shortened: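 HEK293 cells stably expressing DRD2 were preincubated with 0.1 mM Ro20-1724, then with compound for 10 min at room temperature. Cells were stimulated with 200 nM NKH477 plus 12 nM quinpirole for 30 min, and cAMP was read by HTRF.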

| SMILES | Potency [1] | Potency [2] | Potency [3] | Potency [4] | Potency [5] | Potency [6] | Potency [7] | Potency [8] | Potency [9] | Potency [10] | Potency [11] | Potency [12] | Potency [13] | Potency [14] | Potency [15] | Potency [16] | Potency [17] | Potency [18] | Potency [19] | Potency [20] |
| --- | --- | --- | --- | --- | --- | --- | --- | --- | --- | --- | --- | --- | --- | --- | --- | --- | --- | --- | --- | --- |
| O=C(Cl)/C=C/C(=O)Cl | inactive | inactive | inactive | inactive | inactive | inactive | inactive | inactive | inactive | inactive | inactive | inactive | inactive | 1.1 nM (active) | inactive | inactive | inactive | inactive | inactive | inactive |
| CCOc1ccc(N)cc1 | inactive | inactive | inactive | inactive | inactive | inactive | inactive | inactive | inactive | inactive | inactive | inactive | inactive | inactive | inactive | inactive | inactive | inactive | inactive | inactive |
| ClCC(Br)CBr (configuration not stated) | inactive | inactive | inactive | inactive | inactive | inactive | inactive | inactive | inactive | inactive | inactive | inactive | inactive | inactive | inactive | inactive | inactive | inactive | inactive | inactive |
| O=Cc1ccco1 | inactive | inactive | inactive | inactive | inactive | inactive | inactive | inactive | inactive | inactive | inactive | inactive | inactive | inactive | inactive | inactive | inactive | inactive | inactive | inactive |
| CCCCC1C(=O)NC(=O)N(C2CCCCC2)C1=O (configuration not stated) | inactive | inactive | inactive | inactive | inactive | inactive | inactive | inactive | inactive | inactive | inactive | inactive | inactive | inactive | inactive | inactive | inactive | inactive | inactive | inactive |
| Fc1cc(Br)ccc1CBr | inactive | inactive | inactive | inactive | inactive | inactive | inactive | inactive | inactive | inactive | inactive | inactive | inactive | inactive | inactive | inactive | inactive | inactive | – | inactive |
| O=C1CC(=O)NC(=O)N1 | inactive | inactive | inactive | inactive | inactive | inactive | inactive | inactive | inactive | inactive | inactive | inactive | inactive | inactive | inactive | inactive | inactive | inactive | inactive | inactive |
| Cc1ccc(Cl)c(O)c1 | inactive | inactive | inactive | inactive | inactive | inactive | inactive | inactive | inactive | inactive | inactive | inactive | inactive | inactive | inactive | inactive | inactive | inactive | inactive | inactive |
| O=P(Cl)(Cl)Cl | inactive | inactive | inactive | inactive | inactive | inactive | inactive | inactive | inactive | inactive | inactive | inactive | inactive | inactive | inactive | inactive | inactive | inactive | inactive | inactive |
| CC[C@H](N)c1ccccc1 | inactive | inactive | inactive | inactive | inactive | inactive | inactive | inactive | inactive | inactive | inactive | inactive | inactive | inactive | inactive | inactive | inactive | inactive | inactive | inactive |
| ClCC(Cl)CCl | inactive | inactive | inactive | inactive | inactive | inactive | inactive | inactive | inactive | inactive | inactive | inactive | inactive | inactive | inactive | inactive | inactive | inactive | inactive | inactive |
| ClCc1ccccc1 | inactive | inactive | inactive | inactive | inactive | inactive | inactive | inactive | inactive | inactive | inactive | inactive | inactive | inactive | inactive | inactive | inactive | inactive | inactive | inactive |
| N#Cc1cccc(C#N)c1 | inactive | inactive | inactive | inactive | inactive | inactive | inactive | inactive | inactive | inactive | inactive | inactive | inactive | inactive | inactive | inactive | inactive | inactive | inactive | inactive |
| ClC(Cl)(Cl)C(Cl)(Cl)Cl | inactive | inactive | inactive | inactive | inactive | inactive | inactive | inactive | inactive | inactive | inactive | inactive | inactive | inactive | inactive | inactive | inactive | – | inactive | – |
| COc1cc(-c2ccc(N)c(OC)c2)ccc1N | inactive | inactive | inactive | inactive | inactive | inactive | inactive | inactive | inactive | inactive | inactive | inactive | inactive | inactive | inactive | inactive | inactive | – | inactive | inactive |
| C(CCOCC1CO1)COCC1CO1 (configuration not stated) | inactive | 30.2 µM (active) | inactive | inactive | inactive | inactive | inactive | inactive | inactive | inactive | inactive | inactive | inactive | inactive | inactive | inactive | – | inactive | inactive | inactive |
| Cc1ccc2c(c1N)C(=O)c1ccccc1C2=O | inactive | 60.4 µM (active) and 1.93 µM (active) | inactive | inactive | inactive | inactive | inactive | inactive | inactive | inactive | inactive | inactive | inactive | inactive | inactive | – | inactive | inactive | inactive | – |
| OC[P+](CO)(CO)CO | inactive | inactive | inactive | inactive | inactive | inactive | inactive | inactive | inactive | inactive | inactive | inactive | inactive | inactive | inactive | inactive | – | inactive | inactive | inactive |

Reference: PubChem BioAssay (Tox21)
